Source: the supplement of paper PMC10849652
About 8,800 targets were measured; listed, in parts, are those with a hit and a random draw of the rest. About 0.5% of all pairs of compound and target were hits.

Columns and labels:
Assay in all cases: log2 fold change, soluble protein after heating vs DMSO (PISA); higher = thermal stabilisation; K562 lysate, 10 uM; active = over 0.2 and 3.5 SD of the protein, either way, in both replicates (recomputed)
vemurafenib = compound: CCCS(=O)(=O)Nc1ccc(F)c(C(=O)c2c[nH]c3ncc(-c4ccc(Cl)cc4)cc23)c1F [vemurafenib]
In short: (§1)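 Values give the log-two fold change in thermal stability against solvent controls, from duplicates. Crude K562 extract at 1 mg/mL protein, made by dounce homogenisation in PBS pH 7.4 with 1 mM MgCl2, was treated with 10 μM compound for 30 min. After 3 min heating across 48°C-58°C, aliquots were pooled, adjusted to 0.5% NP-40 at 4°C and centrifuged at 21,000xg for 90 min. The supernatant was measured by TMTpro 16plex LC-MS/MS with channel sums equalised.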

[1] = compound: CCCS(=O)(=O)Nc1ccc(F)c(C(=O)c2c[nH]c3ncc(Cl)cc23)c1F
In short: as §1

barasertib = compound: CCN(CCCOc1ccc2c(Nc3cc(CC(=O)Nc4cccc(F)c4)[nH]n3)ncnc2c1)CCOP(=O)(O)O [barasertib]
In short: as §1

[2] = compound: CC[C@@H]1C(=O)N(C)c2cnc(Nc3ccc(C(=O)NC4CCN(C)CC4)cc3OC)nc2N1C1CCCC1
In short: as §1

volasertib = compound: CC[C@@H]1C(=O)N(C)c2cnc(Nc3ccc(C(=O)N[C@H]4CC[C@H](N5CCN(CC6CC6)CC5)CC4)cc3OC)nc2N1C(C)C [volasertib]
In short: as §1

[3] = compound: CCn1c(C(=O)N(C2CC2)C2CC2)cc2c3c(ncn3C)c(Nc3cc(C)n(C)n3)nc21
In short: as §1

[4] = compound: CCn1cc(-c2ccnc3[nH]c(-c4cccc(CN(C)C)c4)cc23)c(-c2ccc(NC(=O)N(C)C)cc2)n1
In short: as §1

[5] = compound: CN1CCC(CNc2ccc3ncc(-c4cccc(OC(F)(F)F)c4)n3n2)CC1
In short: as §1

saracatinib = compound: CN1CCN(CCOc2cc(OC3CCOCC3)c3c(Nc4c(Cl)ccc5c4OCO5)ncnc3c2)CC1 [saracatinib]
In short: as §1

sotrastaurin = compound: CN1CCN(c2nc(C3=C(c4c[nH]c5ccccc45)C(=O)NC3=O)c3ccccc3n2)CC1 [sotrastaurin]
In short: as §1

alvocidib = compound: CN1CC[C@H](c2c(O)cc(O)c3c(=O)cc(-c4ccccc4Cl)oc23)[C@H](O)C1 [alvocidib]
In short: as §1

Tubastatin A = compound: CN1CCc2c(c3ccccc3n2Cc2ccc(C(=O)NO)cc2)C1 [Tubastatin A]
In short: as §1

[6] = compound: CNC(=O)C1=CC=CC=C1NC2=NC(=NC=C2Cl)NC3=C(C=C(C=C3)N4CCOCC4)OC
In short: as §1

defactinib = compound: CNC(=O)c1ccc(Nc2ncc(C(F)(F)F)c(NCc3nccnc3N(C)S(C)(=O)=O)n2)cc1 [defactinib]
In short: as §1

[7] = compound: CNc1nc(-c2ccc3c(N)n[nH]c3c2)cc(N2C[C@@H](C(=O)NC3CCCCC3)CC[C@H]2C)n1
In short: as §1

encorafenib = compound: COC(=O)N[C@@H](C)CNc1nccc(-c2cn(C(C)C)nc2-c2cc(Cl)cc(NS(C)(=O)=O)c2F)n1 [encorafenib]
In short: as §1

[8] = compound: COC(=O)[C@H](CCSC)NC(=O)C1=C(C=C(C=C1)NC[C@H](CS)N)C2=CC=CC=C2
In short: as §1

alisertib = compound: COc1cc(Nc2ncc3c(n2)-c2ccc(Cl)cc2C(c2c(F)cccc2OC)=NC3)ccc1C(=O)O [alisertib]
In short: as §1

[9] = compound: COc1cc2nc(-c3cc(F)ccc3O)nc(N[C@@H]3CNC[C@H]3C(C)(C)O)c2cc1OC
In short: as §1

gefitinib = compound: COc1cc2ncnc(Nc3ccc(F)c(Cl)c3)c2cc1OCCCN1CCOCC1 [gefitinib]
In short: as §1

Measured: log2 fold change

IMPDH2 (UniProt P12268)
active: Tubastatin A -0.226 | [8] -0.501
inactive: vemurafenib 0.015 | [1] 0.009 | barasertib -0.056 | [2] -0.015 | volasertib 0.012 | [3] 0.039 | [4] 0.11 | [5] 0.01 | saracatinib -0.001 | sotrastaurin -0.005 | alvocidib 0.026 | [6] 0.013 | defactinib 0.03 | [7] 0.017 | encorafenib 0.021 | alisertib 0.029 | [9] -0.015 | gefitinib -0.023

GMPS (UniProt P49915)
Chain of UniProt P49915 (P49915 whole entry, looked up): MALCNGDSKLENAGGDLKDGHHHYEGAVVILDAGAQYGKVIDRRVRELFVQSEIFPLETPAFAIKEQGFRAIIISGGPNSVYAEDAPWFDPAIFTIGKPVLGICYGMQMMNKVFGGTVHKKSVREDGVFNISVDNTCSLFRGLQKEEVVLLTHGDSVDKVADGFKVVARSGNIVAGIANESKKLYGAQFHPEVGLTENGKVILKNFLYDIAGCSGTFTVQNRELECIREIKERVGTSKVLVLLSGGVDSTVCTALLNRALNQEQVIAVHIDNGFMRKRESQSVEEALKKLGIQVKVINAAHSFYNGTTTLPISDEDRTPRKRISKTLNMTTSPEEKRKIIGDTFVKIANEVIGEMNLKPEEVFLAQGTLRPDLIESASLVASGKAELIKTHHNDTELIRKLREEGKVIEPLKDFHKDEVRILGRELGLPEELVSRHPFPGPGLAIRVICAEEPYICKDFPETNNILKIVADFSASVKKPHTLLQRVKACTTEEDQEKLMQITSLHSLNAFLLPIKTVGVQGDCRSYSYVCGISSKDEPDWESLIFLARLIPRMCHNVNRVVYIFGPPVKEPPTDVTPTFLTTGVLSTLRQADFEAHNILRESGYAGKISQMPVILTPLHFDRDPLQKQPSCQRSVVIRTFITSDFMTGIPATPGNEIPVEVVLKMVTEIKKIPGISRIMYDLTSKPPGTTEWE
inactive: vemurafenib -0.006 | [1] -0.011 | barasertib -0.008 | [2] -0.05 | volasertib -0.046 | [3] -0.011 | [4] 0.128 | [5] -0.047 | saracatinib 0.014 | sotrastaurin -0.005 | alvocidib 0.04 | Tubastatin A -0.065 | [6] -0.009 | defactinib 0.014 | [7] -0.025 | encorafenib -0.022 | [8] 0.025 | alisertib 0.005 | [9] -0.003 | gefitinib -0.026

KEAP1 (UniProt Q14145)
Chain of UniProt Q14145 (Q14145 whole entry, looked up): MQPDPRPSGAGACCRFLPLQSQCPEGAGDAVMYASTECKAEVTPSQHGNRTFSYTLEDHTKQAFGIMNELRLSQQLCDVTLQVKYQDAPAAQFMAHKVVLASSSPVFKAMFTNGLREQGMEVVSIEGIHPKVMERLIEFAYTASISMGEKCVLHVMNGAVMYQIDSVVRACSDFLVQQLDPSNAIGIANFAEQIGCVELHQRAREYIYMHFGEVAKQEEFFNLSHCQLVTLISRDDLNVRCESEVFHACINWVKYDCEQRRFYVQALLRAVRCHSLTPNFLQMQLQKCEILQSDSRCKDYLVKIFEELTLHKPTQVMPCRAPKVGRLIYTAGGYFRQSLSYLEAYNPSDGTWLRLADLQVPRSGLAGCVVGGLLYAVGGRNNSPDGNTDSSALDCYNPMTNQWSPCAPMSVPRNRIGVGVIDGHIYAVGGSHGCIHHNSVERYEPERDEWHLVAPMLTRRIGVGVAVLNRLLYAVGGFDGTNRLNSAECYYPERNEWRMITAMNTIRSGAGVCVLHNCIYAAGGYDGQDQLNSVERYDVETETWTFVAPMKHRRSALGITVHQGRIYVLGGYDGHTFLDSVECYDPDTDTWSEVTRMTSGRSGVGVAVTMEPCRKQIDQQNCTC
inactive: vemurafenib 0.014 | [1] 0 | barasertib 0.01 | [2] -0.008 | volasertib -0.001 | [3] -0.016 | [4] -0.017 | [5] 0.044 | saracatinib -0.018 | sotrastaurin 0.033 | alvocidib -0.024 | Tubastatin A -0.019 | [6] -0.008 | defactinib 0.014 | [7] 0.017 | encorafenib 0.043 | [8] -0.094 | alisertib 0.012 | [9] 0.013 | gefitinib 0.018

HSPB1 (UniProt P04792)
Chain of UniProt P04792 (P04792 whole entry, looked up): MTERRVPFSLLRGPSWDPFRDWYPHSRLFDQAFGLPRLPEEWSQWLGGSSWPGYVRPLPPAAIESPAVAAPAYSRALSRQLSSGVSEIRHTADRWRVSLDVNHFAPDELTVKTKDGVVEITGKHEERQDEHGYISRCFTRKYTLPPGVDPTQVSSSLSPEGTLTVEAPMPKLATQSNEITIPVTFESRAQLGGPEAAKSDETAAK
inactive: vemurafenib -0.001 | [1] -0.003 | barasertib 0.019 | [2] 0.008 | volasertib -0.02 | [3] 0.01 | [4] 0.005 | [5] -0.042 | saracatinib 0.024 | sotrastaurin 0.005 | alvocidib 0.003 | Tubastatin A -0.023 | [6] -0.003 | defactinib 0 | [7] -0.036 | encorafenib -0.001 | [8] 0.025 | alisertib 0.012 | [9] 0.009 | gefitinib -0.012

GSK3B isoform 2 (UniProt P49841)
Chain of UniProt P49841 (P49841 whole entry, looked up): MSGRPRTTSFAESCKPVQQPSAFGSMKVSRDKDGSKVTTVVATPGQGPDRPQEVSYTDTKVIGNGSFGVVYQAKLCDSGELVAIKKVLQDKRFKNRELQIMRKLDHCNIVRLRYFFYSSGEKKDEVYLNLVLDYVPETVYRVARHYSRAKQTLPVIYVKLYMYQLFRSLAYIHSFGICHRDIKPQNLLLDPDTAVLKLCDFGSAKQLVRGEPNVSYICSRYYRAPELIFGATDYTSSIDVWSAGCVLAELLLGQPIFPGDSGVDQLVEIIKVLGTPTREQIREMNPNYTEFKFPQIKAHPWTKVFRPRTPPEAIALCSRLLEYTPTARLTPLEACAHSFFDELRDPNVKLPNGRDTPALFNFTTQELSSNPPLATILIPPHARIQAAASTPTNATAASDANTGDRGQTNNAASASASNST
inactive: vemurafenib -0.009 | [1] 0.038 | barasertib 0.026 | [2] -0.015 | volasertib -0.093 | [3] -0.011 | [4] -0.013 | [5] 0.096 | saracatinib -0.049 | sotrastaurin 0.601 | alvocidib 0.518 | Tubastatin A -0.077 | [6] 0.015 | defactinib 0.562 | [7] 0.114 | encorafenib 0.425 | [8] -0.114 | [9] 0 | gefitinib 0.029

IARS (UniProt P41252)
Chain of UniProt P41252 (P41252 whole entry, looked up): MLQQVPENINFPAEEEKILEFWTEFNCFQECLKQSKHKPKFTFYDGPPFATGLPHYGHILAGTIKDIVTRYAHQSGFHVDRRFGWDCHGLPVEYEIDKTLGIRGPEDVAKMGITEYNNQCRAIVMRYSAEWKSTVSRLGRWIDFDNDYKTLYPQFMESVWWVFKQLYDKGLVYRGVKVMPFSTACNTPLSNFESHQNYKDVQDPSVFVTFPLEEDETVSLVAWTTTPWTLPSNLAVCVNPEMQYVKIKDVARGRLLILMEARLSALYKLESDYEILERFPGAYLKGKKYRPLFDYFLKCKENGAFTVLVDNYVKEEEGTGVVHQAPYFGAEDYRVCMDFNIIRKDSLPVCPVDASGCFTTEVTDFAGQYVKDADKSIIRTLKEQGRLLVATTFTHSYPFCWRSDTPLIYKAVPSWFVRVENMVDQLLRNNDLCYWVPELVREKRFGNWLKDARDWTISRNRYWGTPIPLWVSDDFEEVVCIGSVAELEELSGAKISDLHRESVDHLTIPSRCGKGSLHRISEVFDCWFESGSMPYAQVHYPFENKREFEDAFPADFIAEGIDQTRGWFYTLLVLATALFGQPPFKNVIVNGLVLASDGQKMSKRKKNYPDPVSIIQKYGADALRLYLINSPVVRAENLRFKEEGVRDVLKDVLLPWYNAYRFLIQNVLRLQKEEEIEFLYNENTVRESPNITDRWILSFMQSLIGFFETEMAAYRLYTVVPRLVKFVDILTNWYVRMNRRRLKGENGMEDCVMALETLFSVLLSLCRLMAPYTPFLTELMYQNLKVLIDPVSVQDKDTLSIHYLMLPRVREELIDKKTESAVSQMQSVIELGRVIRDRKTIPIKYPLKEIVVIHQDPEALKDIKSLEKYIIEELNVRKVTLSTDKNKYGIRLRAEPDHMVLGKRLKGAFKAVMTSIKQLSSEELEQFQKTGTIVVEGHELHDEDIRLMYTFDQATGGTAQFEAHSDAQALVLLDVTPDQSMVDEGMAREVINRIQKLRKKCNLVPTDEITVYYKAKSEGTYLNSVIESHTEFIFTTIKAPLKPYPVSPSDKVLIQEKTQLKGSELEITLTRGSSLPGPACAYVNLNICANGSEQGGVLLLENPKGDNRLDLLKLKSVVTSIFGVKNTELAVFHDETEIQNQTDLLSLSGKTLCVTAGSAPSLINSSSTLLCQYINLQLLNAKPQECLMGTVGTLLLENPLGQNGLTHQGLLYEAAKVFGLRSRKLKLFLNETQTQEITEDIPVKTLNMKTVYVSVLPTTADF
inactive: vemurafenib 0.004 | [1] 0.011 | barasertib 0.026 | [2] -0.086 | volasertib -0.079 | [3] 0.048 | [4] 0.044 | [5] -0.111 | saracatinib 0.006 | sotrastaurin 0.014 | alvocidib 0.006 | Tubastatin A -0.134 | [6] 0.01 | defactinib 0.02 | [7] -0.03 | encorafenib 0 | [8] 0.134 | alisertib 0.02 | [9] 0.008 | gefitinib -0.021

GTPBP2 (UniProt Q9BX10)
Chain of UniProt Q9BX10 (Q9BX10 whole entry, looked up): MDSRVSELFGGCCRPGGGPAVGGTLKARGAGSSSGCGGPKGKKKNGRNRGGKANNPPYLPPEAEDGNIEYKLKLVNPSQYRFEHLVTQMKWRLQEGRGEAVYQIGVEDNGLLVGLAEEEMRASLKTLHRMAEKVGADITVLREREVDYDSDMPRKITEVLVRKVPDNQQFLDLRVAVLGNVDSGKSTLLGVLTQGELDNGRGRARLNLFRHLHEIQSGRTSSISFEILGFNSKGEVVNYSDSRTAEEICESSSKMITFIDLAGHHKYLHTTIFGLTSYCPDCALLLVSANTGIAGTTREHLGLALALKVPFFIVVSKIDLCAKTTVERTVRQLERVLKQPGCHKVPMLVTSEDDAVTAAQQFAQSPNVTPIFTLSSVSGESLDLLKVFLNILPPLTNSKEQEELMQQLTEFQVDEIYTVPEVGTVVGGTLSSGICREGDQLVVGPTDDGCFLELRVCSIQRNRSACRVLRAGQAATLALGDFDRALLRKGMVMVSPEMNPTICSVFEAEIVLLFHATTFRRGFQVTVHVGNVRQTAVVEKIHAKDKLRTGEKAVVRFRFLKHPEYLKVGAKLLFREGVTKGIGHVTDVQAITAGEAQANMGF
inactive: vemurafenib 0.005 | [1] 0.005 | barasertib 0.034 | [2] -0.03 | volasertib -0.104 | [3] 0.043 | [4] 0.124 | [5] -0.074 | saracatinib 0.047 | sotrastaurin 0.043 | alvocidib -0.001 | Tubastatin A -0.045 | [6] 0.039 | defactinib 0.018 | [7] -0.037 | encorafenib 0.002 | [8] 0.079 | alisertib 0.034 | [9] -0.07 | gefitinib 0.058

INTS3 (UniProt Q68E01)
Chain of UniProt Q68E01 (Q68E01 whole entry, looked up): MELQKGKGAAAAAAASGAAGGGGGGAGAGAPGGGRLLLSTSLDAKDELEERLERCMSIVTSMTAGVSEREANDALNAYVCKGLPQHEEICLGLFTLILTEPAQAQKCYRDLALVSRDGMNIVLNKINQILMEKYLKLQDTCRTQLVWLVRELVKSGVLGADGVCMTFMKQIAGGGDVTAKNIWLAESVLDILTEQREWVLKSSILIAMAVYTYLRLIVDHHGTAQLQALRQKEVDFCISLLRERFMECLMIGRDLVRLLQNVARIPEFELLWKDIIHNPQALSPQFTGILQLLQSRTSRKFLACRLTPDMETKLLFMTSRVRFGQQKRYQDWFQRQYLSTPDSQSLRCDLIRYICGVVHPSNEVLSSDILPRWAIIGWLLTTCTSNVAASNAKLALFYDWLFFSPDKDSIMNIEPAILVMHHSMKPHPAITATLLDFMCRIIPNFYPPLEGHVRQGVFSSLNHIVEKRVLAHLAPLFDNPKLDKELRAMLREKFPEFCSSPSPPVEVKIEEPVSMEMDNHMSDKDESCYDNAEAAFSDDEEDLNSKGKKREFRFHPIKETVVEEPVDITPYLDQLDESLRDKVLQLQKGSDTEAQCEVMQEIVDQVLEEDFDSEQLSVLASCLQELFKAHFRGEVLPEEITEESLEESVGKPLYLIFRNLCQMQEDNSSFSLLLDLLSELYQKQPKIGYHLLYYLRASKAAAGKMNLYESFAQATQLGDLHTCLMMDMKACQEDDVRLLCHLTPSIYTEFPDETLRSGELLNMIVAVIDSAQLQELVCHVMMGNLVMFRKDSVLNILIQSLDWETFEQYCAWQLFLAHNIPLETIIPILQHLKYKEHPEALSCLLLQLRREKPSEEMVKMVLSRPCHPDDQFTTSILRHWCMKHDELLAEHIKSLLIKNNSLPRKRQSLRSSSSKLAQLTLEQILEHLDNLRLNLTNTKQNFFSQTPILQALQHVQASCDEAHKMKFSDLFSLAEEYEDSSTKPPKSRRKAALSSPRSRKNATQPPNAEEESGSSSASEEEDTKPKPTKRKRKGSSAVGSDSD
inactive: vemurafenib 0.038 | [1] 0.02 | barasertib 0.05 | [2] -0.029 | volasertib -0.017 | [3] -0.083 | [4] 0.072 | [5] -0.018 | saracatinib 0.049 | sotrastaurin 0.015 | alvocidib -0.003 | Tubastatin A 0.012 | [6] 0.003 | defactinib 0.012 | [7] -0.002 | encorafenib -0.027 | [8] 0.072 | alisertib -0.031 | [9] 0.005 | gefitinib 0.047
